Data published in ChEMBL document CHEMBL4513216, “Probing the Open Global Health Chemical Diversity Library for Multistage-Active Starting Points for Next-Generation Antimalarials” (ACS Infect Dis, 2020).
In all, about 69,000 compounds went through this assay and about 8,600 (12%) showed an effect of 50% or more. The sample holds strong results, similar compounds and a random draw of the others, so the mix is not that of the screen.

These compounds were tested on Plasmodium berghei (assay: Screen against P. berghei liver stage (PbLuc), transformed with Luciferase, at 10uM). Conditions: tested at 10 uM.
Format: functional, HepG2

Row | Compound | INHIBITION [%]
1 | CC1N(C)C(=O)COC12CCN(Cc1ccsc1)CC2 (centres undefined) | 63
2 | c1ccc(CN2Cc3[nH]nc(COCC4CC4)c3C2)nc1 | 30.5
3 | NC(=O)c1csc(C(=O)N2CCCC(n3cccn3)C2)c1 (centres undefined) | 23.4
4 | Cc1cc2c(cc1C)OC1(C=C2)CCN(CC(=O)N2CCOCC2)CC1 | 19.5
5 | O=C1NCC[C@]12CN(Cc1ccoc1)C[C@H]2c1ccccc1 | -38.1
6 | Cc1noc(C)c1CNc1cccc(C(=O)N2CCCC(O)C2)c1 (centres undefined) | 20.6
7 | COCCN1CCN(CC(O)c2ccc(OC(F)(F)F)cc2)CC1 (centres undefined) | -24.2
8 | Cc1noc(C(C)N2CCN(Cc3ccco3)CC2)n1 (centres undefined) | 34.7
9 | O=C(C1CCOC1)N1CCN(CC2CC2)c2ccccc21 (centres undefined) | 42.8
10 | COc1cc(CNC(C)Cn2cccn2)cc(OC)c1OC (centres undefined) | 36.4
11 | O=S(=O)(N1CCN(CC2CC2)CC1)N1CCCC1c1ccco1 (centres undefined) | 31.9
12 | CCOCCCn1c(NC(=O)c2cnc(C)cn2)nc2ccccc21 | -96.9
13 | Cc1ccoc1C(=O)N1C[C@H]2CCC[C@@]2(COCc2ccncc2)C1 | 41.8
14 | CN(Cc1noc(C2CC2)n1)C1CCN(CCS(C)(=O)=O)C1 (centres undefined) | -24.2
15 | N#CCCN(Cc1cccnc1)C(=O)c1cc(Cl)c[nH]1 | 30.3
16 | Cc1cccc(Cn2cc(C)c(N)n2)c1 | 2.6
17 | CCOC(=O)C1CCCN(Cc2cc(C#N)n(C)c2C)C1 (centres undefined) | 24.7
18 | Cc1ncc(CNC(C)(C)CO)c2cc(C(=O)c3ccc(Br)cc3)oc12 | 65.3
19 | CC(C)NC(=O)C1CCC2(CCN(Cc3cnn(C)c3)CC2)C1 (centres undefined) | -13.7
20 | O=C(Nc1ccc(-n2ccc(C(=O)O)n2)cc1)c1ccccc1 | 39.5
21 | Cc1nc(Nc2ncccn2)cc(C2CCCN2CC(C)C)n1 (centres undefined) | 56.3
22 | CN(C)Cc1noc2c1CN(Cc1ccsc1)CC2 | 15.7
23 | CC(C)Cc1noc(CN2CCCN(C(=O)c3cccc(Cl)c3)CC2)n1 | 68.3

Row | Compound | INHIBITION [%]
24 | Cc1c(C(=O)N2CCOCC2)n(C)c2ccc(Cl)cc12 | -1.3
25 | NC(=O)c1ccc(OCC(=O)NS(=O)(=O)c2ccc3c(c2)CCC3)cc1 | 15.533
26 | CN(Cc1cc(C(C)(C)C)n[nH]1)C(=O)c1ccccc1C1CCNC1 (centres undefined) | -23.2
27 | CCSCc1csc(-c2ccc(S(C)(=O)=O)cc2)n1 | -35.8
28 | Cc1nc(NCCC23CCCN2CCC3)cc(C2CCCNC2)n1 (centres undefined) | -59.5
29 | CNc1nc(CNC(=O)Nc2ccccc2C(F)(F)F)cs1 | 19.4
30 | O=C(CN1CCOC(c2ccc(Cl)s2)C1)NCc1ccco1 (centres undefined) | 52.8
31 | CCc1nc(C2CCCN(C(=O)C(C)(C)NS(C)(=O)=O)C2)no1 (centres undefined) | 3.73
32 | Cc1noc(C)c1CNC(=O)Nc1ccc(N2CCOC2=O)cc1 | 13.9
33 | Cc1ccc(-c2nnc(C(C)NCCn3cc(C)cn3)o2)cc1 (centres undefined) | -3.87
34 | CCCn1ncc(-c2ccnc(N[C@@H]3C[C@H]4CC[C@@H]3C4)n2)c1C | 49.9
35 | Cc1nc(C(=O)N2CCN(C(=O)N(C)C)[C@@H]3CS(=O)(=O)C[C@@H]32)cs1 | 57.8
36 | COC1CCCOC12CCN(C(=O)NCCc1cccs1)CC2 (centres undefined) | -142
37 | Cc1cc(N2CCC(NS(C)(=O)=O)CC2)nc(C(C)C)n1 | 49
38 | O=C(NCCn1cccn1)Nc1cc(C(=O)N2CCOCC2)ccc1Cl | 45.2
39 | CC(C)c1cc(C(=O)NCCN2CCCCC2CO)on1 (centres undefined) | 15
40 | Cc1nnc(N2CC[C@H]3C[C@@H](C(=O)NC4CCCC4)O[C@H]3C2)s1 | 61.4
41 | Cc1nn(C)c(C)c1C1CCCN1Cc1nc(C2CC2)no1 (centres undefined) | 21.2
42 | CS(=O)(=O)N1CCC2(CC1)COC(COc1cccnc1)C2 (centres undefined) | -52.3
43 | Cc1nn(CCO)c(C)c1CNC1CCCCc2ccccc21 (centres undefined) | 17.8
44 | O=S(=O)(c1ccccc1Br)N1CCC2(CC1)OCCS2 | 0.325
45 | CCn1ccnc1CN(C)c1cc(C2CC2)ncn1 | 52.6
46 | COCCN1CCN(Cc2ccc(Cl)cc2)[C@H]2CS(=O)(=O)C[C@H]21 | 52.1

Row | Compound | INHIBITION [%]
47 | Cn1ccnc1C1CCN(S(=O)(=O)c2ccc3[nH]c(=O)[nH]c3c2)CC1 | 62.9
48 | CCC(NC(=O)C1CCN(C(C)C)CC1)c1cn2cccnc2n1 (centres undefined) | 57.5
49 | CCCn1cc(-c2ccnc(NC3CCc4ccccc4C3)n2)c(C)n1 (centres undefined) | 89.6
50 | CNC(=O)c1cccnc1N1CCC(OCc2ccccc2)CC1 | 6.11
51 | CCN(C)S(=O)(=O)NCC1CCN(Cc2ccccc2C)CC1 | 24
52 | CS(=O)(=O)Nc1ccn(Cc2ccc(F)cc2Cl)n1 | 31.7
53 | NC(=O)C1CCCN(Cc2ccc(C(=O)Nc3cnns3)cc2)C1 (centres undefined) | 40.15
54 | Cc1ccc(S(N)(=O)=O)cc1C(=O)NC1CCN(C2CC2)CC1 | -10.9
55 | Cn1nccc1-c1ncc2c(c1C(=O)O)CCN(Cc1cccnc1)C2 | 13.7
56 | O=C(O)[C@@H]1CN(C(=O)CN2CCCCCC2)C[C@H]1c1ccccc1 | -6.21
57 | CC(CN1CCOCC1)OC(=O)c1ccccc1Cl (centres undefined) | 35.8
58 | CCOC(=O)c1n[nH]cc1-c1cncn1CCCn1nc(C)cc1C | 15.9
59 | CCN(CC)C(=O)c1nnsc1-c1ccccc1 | 7.25
60 | CN(CCC#N)C(=O)C(C)(C)Oc1ccc(C(N)=O)cc1 | 25.3
61 | CC(Cn1cccn1)NC(=O)CCC(=O)c1cccs1 (centres undefined) | -13.5
62 | COc1ccc(C(=O)N2CC(=O)N(Cc3cccs3)CC(O)C2)cc1 (centres undefined) | 27.5
63 | O=C(c1nc(COc2ccc3c(c2)OCO3)no1)N1CCCC1 | 13.4
64 | COCCOCC(=O)N1C[C@@H]2CC[C@H](Oc3cccc(F)c3)[C@@H]2C1 | -71.9
65 | CCC(C)N(Cc1cnc(NCC(=O)O)nc1)Cc1ccsc1 (centres undefined) | 41.3
66 | CC(NC(=O)N1CCC(CO)CC1)c1csc2ccccc12 (centres undefined) | 55.5
67 | O=S(=O)(CCC1CCCO1)NCc1ncc(-c2ccccc2)o1 (centres undefined) | 20
68 | CC(=O)NCC(=O)N1CCc2[nH]c(-c3ccccc3)nc2C1 | 43
69 | FCCOc1cccc(NCc2c[nH]nc2-c2cccnc2)c1 | 34.6
